Assay results: PubChem BioAssay (NCATS)
Inconclusive results are not listed. Calls of active or inactive are those of the source. Unless noted, calls come from the whole dose curve; as a rule, active = well fitted curve in the direction sought with a large enough effect; inconclusive = small, poorly fitted or top-dose-only effect, or another doubt; inactive = no such curve, though single readings can be large; an effect the other way counts as inactive or inconclusive.

Key:
[1] = target: Aldehyde dehydrogenase, mitochondrial (Homo sapiens) (UniProt P05091); experiment: qHTS for Inhibitors of the Aldehyde Dehydrogenase Family (ALDH2) Confirmatory screens (AID 2061303; active = well fitted inhibition curve with a large enough effect; title and protocol of this record describe different tests; note: nearly all actives have a fitted effect of over 45% in size); conditions: ALDH inhibition qHTS; series mostly up to 45.4 µM
[2] = target: Aldehyde dehydrogenase, mitochondrial (Homo sapiens) (UniProt P05091); experiment: qHTS for Inhibitors of the Aldehyde Dehydrogenase Family (ALDH2) Primary screen (AID 2061308); conditions: ALDH2 enzyme inhibition qHTS, 1536-well; series mostly up to 56 µM; note: nearly all actives have a fitted effect of over 55% in size
[3] = target: Retinaldehyde dehydrogenase 3 (Homo sapiens) (UniProt P47895); experiment: qHTS for Inhibitors of the Aldehyde Dehydrogenase Family (ALDH1A3) Confirmatory screens (AID 2061311); conditions: ALDH inhibition qHTS; series mostly up to 46 µM; note: nearly all actives have a fitted effect of over 60% in size
[4] = target: Retinaldehyde dehydrogenase 3 (Homo sapiens) (UniProt P47895); experiment: qHTS for Inhibitors of the Aldehyde Dehydrogenase Family (ALDH1A3) Primary screen (AID 2061315); conditions: ALDH inhibition qHTS; series mostly up to 56 µM
[5] = target: Aldehyde dehydrogenase 1A1 (Homo sapiens) (UniProt P00352); experiment: qHTS for Inhibitors of the Aldehyde Dehydrogenase Family (ALDH1A1) Confirmatory screens (AID 2061316); conditions: ALDH inhibition qHTS; series mostly up to 47.3 µM; note: nearly all actives have a fitted effect of over 65% in size
[6] = target: Retinal dehydrogenase 2 (Homo sapiens) (UniProt O94788); experiment: qHTS for Inhibitors of the Aldehyde Dehydrogenase Family (ALDH1A2) Confirmation screens (AID 2061314); conditions: ALDH1A2 enzyme inhibition qHTS confirmation; series mostly up to 45.9 µM; note: nearly all actives have a fitted effect of over 65% in size
[7] = BET inhibitor-based combinations targeting novel dependencies in MECOM-rearranged (r) AML: OCI-AML3 cell line (AID 2202232); conditions: CellTiter-Glo luminescence, 48 h; Potency: OCI-AML3 viability; series mostly up to 46 µM; note: nearly all actives have a fitted effect of over 35% in size
Procedure, shortened: (§1)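 Each compound was tested at eleven concentrations on cells seeded at 500/well. After two days' incubation, ATP-based luminescence reported viability; responses relative to DMSO and blank wells yielded AUC and cell-line-centred Z-AUC.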

[8] = BET inhibitor-based combinations targeting novel dependencies in MECOM-rearranged (r) AML: MV-4-11 cell line (AID 2202233); conditions: MV-4-11 AML viability, CellTiter-Glo luminescence, 48 h; series mostly up to 46 µM; note: nearly all actives have a fitted effect of over 45% in size
Procedure, shortened: (§2)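 First, 500 cells per well were seeded; next, drugs were pinned as 11-point doses; then plates sat 48 hr in the incubator; finally CellTiter-Glo was added and luminescence read, with AUC and Z-AUC computed.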

[9] = BET inhibitor-based combinations targeting novel dependencies in MECOM-rearranged (r) AML: HNT-34 cell line (AID 2202234); conditions: HNT-34 AML viability, CellTiter-Glo luminescence, 48 h; series mostly up to 46 µM; note: nearly all actives have a fitted effect of over 35% in size
Procedure, shortened: as §2

[10] = BET inhibitor-based combinations targeting novel dependencies in MECOM-rearranged (r) AML: UCSD-AML1 cell line (AID 2202235); conditions: UCSD-AML1 AML cells viability, CellTiter-Glo, 48 h; series mostly up to 46 µM; note: nearly all actives have a fitted effect of over 40% in size
Procedure, shortened: as §2

[11] = BET inhibitor-based combinations targeting novel dependencies in MECOM-rearranged (r) AML: AML-194 cell line (AID 2202237; note: nearly all actives have a fitted effect of over 40% in size); conditions: AML-194 (MECOM-r AML) viability, CellTiter-Glo, 48 h; series mostly up to 46 µM
Procedure, shortened: as §1

Measured: Potency
Potency is the fitted concentration of half-maximal effect.

O=C(O)CN1C(=O)N/C(=C\c2cccn2-c2ccc(P(=O)(O)O)cc2)C1=O
active: [5] 7.98 µM
inactive: [1] | [2] | [3] | [4]

COc1cc(C2Oc3c(OC)cc(CCCO[C@@H]4O[C@H](CO)[C@@H](O)[C@H](O)[C@H]4O)cc3C2CO)ccc1O (some centres undefined)
inactive: [1] | [2] | [6] | [4] | [5]

O=C1c2ccccc2NC(c2ccc(-c3ccc(F)cc3)o2)N1O (centres undefined)
active: [1] 1.58 µM | [2] 3.55 µM | [6] 12.7 µM | [5] 2.52 µM
inactive: [4]

COc1ccc(C2Nc3ccccc3C(=O)N2Cc2ccccc2)cc1COc1ccccc1OC (centres undefined)
active: [6] 8.96 µM
inactive: [1] | [2] | [4]

N#CNC(=O)c1ccc(-n2cccc2/C=C2\NC(=O)N(CC(=O)Nc3cccc(F)c3)C2=O)cc1
inactive: [1] | [2] | [3] | [4] | [5]

Cc1nc(NCc2ccc(-c3cccnc3)cc2)c2ccccc2n1
inactive: [1] | [2] | [6] | [4] | [5]

COc1ccc(C2Nc3ccccc3C(=O)N2Cc2ccccc2)cc1COc1ccc(C)cc1 (centres undefined)
inactive: [2] | [4]
active: [1] 3.98 µM | [6] 5.65 µM

CNc1oc(-c2ccc3c(c2)OCCO3)nc1C#N
inactive: [1] | [2] | [6] | [4]

S=C(Nc1ccccn1)c1ccccn1
active: [1] 28.3 µM | [2] 11.2 µM | [3] 6.34 µM | [5] 5.65 µM

N#Cc1c(-c2cccc(O)c2)no[n+]1[O-]
active: [6] 2.52 µM
inactive: [1] | [2] | [4]

CCOC(=O)c1c(-c2ccccc2)no[n+]1[O-]
inactive: [1] | [2] | [3] | [4]

CCOC(=O)c1ccc(O)c2ncc(N3CCC(C(=N)N)CC3)cc12
active: [3] 8.96 µM
inactive: [1] | [2] | [5]

Cc1c(-c2ccccc2)no[n+]1[O-]
inactive: [1] | [2] | [6] | [4] | [5]

Cc1nnc(CN(C)c2ncnc3ccc(-c4ccc5c(c4)OCO5)cc23)o1
inactive: [1] | [2] | [4]
active: [3] 20.1 µM | [5] 14.2 µM

O=C(Nc1ncc([N+](=O)[O-])s1)c1ccccc1O
active: [1] 28.2 µM | [3] 0.449 µM | [4] 2 µM
inactive: [2]

COc1ccc(C2Nc3ccccc3C(=O)N2Cc2cccnc2)cc1COc1ccc(NC(C)=O)cc1 (centres undefined)
inactive: [2] | [4]
active: [1] 15.8 µM | [6] 10.1 µM

CC(C)(C)Nc1nc(C#N)nc(Nc2ccccc2)n1
inactive: [1] | [2] | [3] | [4] | [5]

Cc1ccc(-c2cc(C(=O)Nc3cccc(S(N)(=O)=O)c3)c3ccccc3n2)cc1C
inactive: [1] | [2] | [6] | [4]

O=C1CCc2cc(S(=O)(=O)Nc3cc(F)cc(Cl)c3)c(F)cc2N1
inactive: [1] | [2] | [3] | [4] | [5]

O=C(/C=C/c1cccnc1)Nc1cccc([S+](=O)([O-])Nc2ccccc2F)c1
active: [6] 11.3 µM
inactive: [1] | [2] | [4] | [5]

Cc1cc(C)nc(NC(=S)N2CCN(c3cncc4ccccc34)CC2)c1
active: [3] 22.5 µM | [5] 5.65 µM
inactive: [1] | [2] | [4]

O=c1[nH]c(CN2CCOCC2)nc2sc3c(c12)CCC3
active: [3] 11.3 µM
inactive: [1] | [2] | [4] | [5]

Cc1ccc(-c2no[n+]([O-])c2C#N)cc1
inactive: [1] | [2] | [3] | [4]

[O-][n+]1onc(-c2ccccc2)c1/C=N/O
inactive: [1] | [2] | [6] | [4] | [5]

c1cn2cc(-c3ccc4cn[nH]c4c3)nc(Nc3ccc(N4CCOCC4)cc3)c2n1
active: [7] 5.25 µM | [8] 1.66 µM | [9] 4.17 µM | [10] 10.5 µM | [11] 1.32 µM
not listed: [6]
inactive: all other assays above

Cc1c(Cl)cccc1NS(=O)(=O)c1cc2c(cc1F)NC(=O)CC2
inactive: [1] | [2] | [3] | [4] | [5]
